# Measured values from PubChem BioAssay (NCATS).
# Where “and” joins values, the source holds several entries; their conditions need not be identical. Identical values can stand only once. Results filed as inconclusive are left out. A call without a number means that no potency is given here. Calls of active or inactive are those of the source. Unless noted, calls come from the whole dose curve; as a rule, active = well fitted curve in the direction sought with a large enough effect; inconclusive = small, poorly fitted or top-dose-only effect, or another doubt; inactive = no such curve, though single readings can be large; an effect the other way counts as inactive or inconclusive.
# Experiments:
# [1] = Cytotoxicity counterscreen for NFkB agonists and antagonists (AID 624476);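 note: cells exposed to compound for 48 hours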; note: potency is the fitted concentration of half-maximal effect
# [2] = qHTS Assay for Identification of Small Molecule Agonists for NFkB Signaling Pathway. (AID 624478);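 note: compounds tested together with TNF alpha at its EC50 of 10 pM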
# In short: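 Cells carrying an NFkB response element-driven beta-lactamase gene are co-treated with compound and 10 pM TNF alpha for 5 h, and reporter activity is then read as 460 and 530 nm fluorescence.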
# [3] = qHTS Assay for Identification of Small Molecule Antagonists for NFkB Signaling Pathway. (AID 624479; calls by dose curve;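 note: pathway stimulated with TNF alpha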; note: potency is the fitted concentration of half-maximal effect)
# [4] = Cell Proliferation Assay against the TMD8 Cell Line (AID 651645); settings: TMD8 DLBCL cell line proliferation/viability; at 46.1 µM (top of the series) unless noted;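 note: cells exposed to compound for 48 h before reading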
# In short: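 Viability by CellTiter-Glo after 48 h compound exposure of 500 log-phase TMD8 cells per well (RPMI, 5% FBS). Percent activity scaled between DMSO (100%) and 9.2 uM final bortezomib (0%).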
# [5] = Cell Proliferation Assay against the HBL1 Cell Line (AID 651646); settings: HBL1 DLBCL cells; at 46.1 µM (top of the series) unless noted;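 note: cells exposed to compound for 48 h before reading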
# In short: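 500 log-phase HBL1 cells per well in phenol red-free RPMI with 5% FBS were treated with compounds for 48 h at 37 °C, 5% CO2. Viability was read by CellTiter-Glo luminescence, normalized to DMSO (100%) and 9.2 uM bortezomib final (0%).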
# [6] = Cell Proliferation Assay against the TMD8 Cell Line (Caspase readout at 16 hrs) (AID 651712); note: potency is the fitted concentration of half-maximal effect
# In short: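 TMD8 cells (500/well) in phenol-red-free RPMI with glutamine, 5% FBS, were exposed to compounds for 16 h at 37 °C. Caspase 3/7 activation was read by Caspase-Glo luminescence; percent activity normalised to DMSO (0%) and 9.2 uM bortezomib final (100%).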
# [7] = Cell Proliferation Assay against the TMD8 Cell Line (Caspase readout at 8 hrs) (AID 651713)
# In short: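 Percent activity derived from Caspase-Glo signal, DMSO set to 0% and bortezomib (9.2 uM final) to 100%. TMD8 cells were exposed to compound for 8 h in RPMI with 5% FBS.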
# [8] = qHTS of Nrf2 Activators: LOPAC Validation (AID 624149)
# In short: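 ARE reporter activation measured in AREc32 firefly luciferase cells after 24 hr compound exposure; Steady-Glo luminescence.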
# [9] = HTS Assay for Allosteric Antagonists of the Human D2 Dopamine Receptor: Hit Validation in HTRF (AID 624455); note: potency is the fitted concentration of half-maximal effect;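 note: stable D1 dopamine receptor cell line scored for blocking the D1 response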
# In short: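 Signal from an HTRF read-out in D1-expressing stable cells gave hit activity as inhibition of the D1 response.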
# [10] = qHTS assay for small molecule agonists of the antioxidant response element (ARE) signaling pathway (AID 651741; active = well fitted activation curve with a large enough effect in the signal ratio; the % refers to the signal ratio; note: potency is the fitted concentration of half-maximal effect)
# In short: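 ARE-bla HepG2 cells (beta-lactamase reporter under ARE control) were plated at 2,000 cells/well, preincubated 5 h at 37 C/5% CO2, then treated with DMSO-dissolved compounds for 16 h at 37 C; LiveBLAzer B/G FRET substrate added, fluorescence read after 2 h at room temperature.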
SMILES,Potency [1],outcome [2],Potency [3],viability (% of control) [4],"viability, percent of control [5]",Potency [6],Potency [7],outcome [8],Potency [9],Potency [10]
Cn1c(=O)c(F)c(Nc2ccc(I)cc2F)c2c(=O)n(C[C@@H](O)CO)cnc21,inactive,inactive,inactive,63.3%,38.3%,–,–,–,–,–
CCOC(=O)C1=C[C@@]2(CC)CCCN3CCc4c(n1c1ccccc41)[C@H]32,inactive,inactive,inactive,87.1% [at 29.8 µM],96.9% [at 29.8 µM],inactive,inactive,–,–,–
CCCc1nn(C)c2c(=O)[nH]c(-c3cc(S(=O)(=O)N4CCN(C)CC4)ccc3OCC)nc12,inactive,inactive,inactive,102%,106%,inactive,inactive,–,–,–
Cc1cccc(-c2[nH]c(C(C)(C)C)nc2-c2ccc3nccnc3c2)n1,inactive,inactive,inactive,34%,100%,–,inactive,inactive,inactive,–
COc1ccc(CCN2CCN(CCCc3ccccc3)CC2)cc1OC,inactive,inactive,inactive,83.9%,85.9%,inactive,inactive,–,–,–
NS(=O)(=O)c1cc2c(cc1Cl)NC=NS2(=O)=O,–,–,–,–,–,–,–,inactive,inactive,inactive
CCC(C)N(C)C(=O)c1cc2ccccc2c(-c2ccccc2Cl)n1 (stereo not drawn),inactive,inactive,inactive,65.6%,90%,–,inactive,inactive,inactive,–
Cc1n[nH]c(C)c1Cc1sc2c(c1C(=O)N1C[C@H](O)CO1)c(=O)n(C)c(=O)n2CC(C)C,inactive,inactive,inactive,68.3%,76%,inactive,inactive,–,–,–
Cc1cc(-c2ccc(CC(=O)Nc3ccc(-c4cccnc4)cc3)cc2)ccn1,inactive,inactive,inactive,62.3%,101%,–,–,–,–,–
CNC(=O)c1ccccc1Sc1ccc2c(/C=C/c3ccccn3)n[nH]c2c1,inactive,inactive,inactive,23.8%,56.4%,inactive,inactive,–,–,–
CC(C)(C)NCC(O)c1ccc(O)c(CO)c1 (stereo not drawn),–,–,–,–,–,–,–,–,inactive,–
COc1cccc2cc(-c3nc(C4CCC(C(=O)O)CC4)n4ncnc(N)c34)[nH]c12 (stereo not drawn),inactive,inactive,inactive,18.4%,58.5%,–,–,–,–,–
Cc1cnc(Nc2ccc(OCCN3CCCC3)cc2)nc1Nc1cccc(S(=O)(=O)NC(C)(C)C)c1,inactive,inactive,inactive,90.7%,65.3%,inactive,inactive,–,–,–
COCC(=O)NCC=Cc1ccc2ncnc(Nc3ccc(Oc4ccc(C)nc4)c(C)c3)c2c1,26.4 µM (active),inactive,10.6 µM (active),28.1%,41.4%,–,–,–,–,–
CNC[C@H](O)c1cccc(O)c1,–,–,–,–,–,–,–,inactive,1.84 µM (active),inactive
Cc1c(CN2CCN(C(=O)C(C)C)CC2)sc2c(N3CCOCC3)nc(-c3cnc(N)nc3)nc12,0.148 µM (active),inactive,inactive,3.51%,45.6%,–,–,–,–,–
CCCC(CCC)C(=O)O,–,–,–,–,–,–,–,–,inactive,inactive
NC(=O)C1CCCc2c1[nH]c1ccc(Cl)cc21 (stereo not drawn),inactive,inactive,inactive,94.1%,73.1%,inactive,inactive,–,–,–
O=c1[nH]c(-c2ccc(C(F)(F)F)cc2)nc2c1CSCC2,inactive,inactive,inactive,82.1%,105%,inactive,inactive,–,–,–
CNCc1ccc(-c2[nH]c3cc(F)cc4c3c2CCNC4=O)cc1,inactive,inactive,21.1 µM (active),79.6%,73.9%,–,–,–,–,–
O=C1CCC(N2C(=O)c3ccccc3C2=O)C(=O)N1 (stereo not drawn),–,–,–,–,–,–,–,inactive,inactive,inactive
Cn1cnc([N+](=O)[O-])c1Sc1ncnc2nc[nH]c12,–,–,–,–,–,–,–,inactive,inactive,27.3 µM (active) and 37.6 µM (active)
COc1cc(Oc2ccnc3cc(OC)c(OC)cc23)ccc1NC(=O)NC(C)c1nccs1 (stereo not drawn),inactive,inactive,16.8 µM (active),69%,59.4%,–,–,–,–,–
COc1ccc(CC2=NN3C([C@@H](CCc4ccccc4)[C@@H](C)O)=NC(C)C3C(=O)N2)cc1OC (stereo partly drawn),inactive,inactive,inactive,72.3%,73.7%,inactive,inactive,–,–,–
Cc1[nH]c(=O)c(C#N)cc1-c1ccncc1,–,–,–,–,–,–,–,inactive,inactive,inactive
Cc1cc2c(C(C)C)c(O)c(O)c(C=O)c2c(O)c1-c1c(C)cc2c(C(C)C)c(O)c(O)c(C=O)c2c1O,–,inactive,–,5.42%,6.38%,–,–,inactive,inactive,–
C[C@@H]1C[C@H]2[C@@H]3CCC4=CC(=O)C=C[C@]4(C)C3(F)[C@@H](O)C[C@]2(C)[C@@]1(O)C(=O)CO (stereo partly drawn),inactive,inactive,inactive,40.7%,28.2%,inactive,inactive,–,–,–

SMILES,Potency [1],outcome [2],Potency [3],viability (% of control) [4],"viability, percent of control [5]",Potency [6],Potency [7],outcome [8],Potency [9],Potency [10]
Nc1nc2ccc(OC(F)(F)F)cc2s1,inactive,inactive,inactive,–,50.6%,inactive,inactive,inactive,inactive,–
Nc1ncnc2nc(-c3ccc(N4CCOCC4)nc3)cc(-c3cccc(Br)c3)c12,inactive,inactive,–,74.7%,66.5%,–,–,–,inactive,–
OC[C@H](Cc1ccccc1)Nc1nc(Oc2ccc3c(c2)CCC3)nc2c1ncn2Cc1ccc(-c2ccccc2)cc1,inactive,inactive,inactive,54.4%,35.2%,–,–,–,–,–
NC(=O)c1cnccn1,–,–,–,–,–,–,–,inactive,inactive,inactive
CC[C@@H](C)[C@H](NC(=O)[C@H](CC1CCCCC1)NC(=O)c1ccno1)C(=O)N1CCC2(CCc3ccccc32)CC1,inactive,inactive,inactive,62.6%,65.5%,inactive,inactive,–,–,–
Cc1[nH]c(=O)c(C#N)cc1-c1ccc2nccn2c1,inactive,inactive,inactive,104%,78.9%,–,inactive,inactive,inactive,–
CC(=O)Oc1ccccc1C(=O)O,–,–,–,–,–,–,–,inactive,inactive,inactive
CO[C@@H]1[C@H](N(C)C(=O)c2ccccc2)C[C@H]2O[C@]1(C)n1c3ccccc3c3c4c(c5c6ccccc6n2c5c31)C(=O)NC4,inactive,inactive,inactive,7.74%,23%,–,–,–,–,–
Cc1ccccc1C(OCCN(C)C)c1ccccc1 (stereo not drawn),–,–,–,–,–,–,–,inactive,inactive,inactive
C[C@H](NC(=O)Cc1cc(F)cc(F)c1)C(=O)N[C@@H]1C(=O)N(C)c2ccccc2-c2ccccc21,inactive,inactive,inactive,86.6%,87.3%,inactive,inactive,–,–,–
COc1ccc(-c2oc3cc(OC)ccc3c2C(=O)c2ccc(C#N)cc2)cc1,inactive,inactive,inactive,52.2%,76%,inactive,inactive,–,–,–
Cc1ccc2c(c1)C(=O)[C@@]1(O)CCN(c3ccccc3)C1=N2,inactive,inactive,inactive,77.6%,74.4%,inactive,inactive,–,–,–
CCc1cc(Nc2nccc(-c3c(-c4ccc(OC)c(C(=O)Nc5c(F)cccc5F)c4)nc4ccccn34)n2)c(OC)cc1N1CCC(N2CCN(S(C)(=O)=O)CC2)CC1,inactive,inactive,inactive,78.7%,87.3%,–,inactive,–,–,–
CS(=O)(=O)c1ccc(C(=O)Nc2ccc(Cl)c(-c3ccccn3)c2)c(Cl)c1,inactive,inactive,inactive,93.4%,99.4%,–,inactive,–,–,–
O=C(O)CCc1ccc(NCc2cccc(Oc3ccccc3)c2)cc1,inactive,inactive,inactive,107%,95.9%,–,inactive,–,–,–
O=C1[C@H](Cc2ccc(O)cc2)N2C(=O)CCN(C(=O)NCc3ccccc3)[C@H]2CN1Cc1cccc2ccccc12,inactive,inactive,inactive,27.3%,32.2%,23.5 µM (active),inactive,–,–,–
CCCS(=O)(=O)Nc1ccc(F)c(C(=O)c2c[nH]c3ncc(-c4ccc(Cl)cc4)cc23)c1F,20.9 µM (active),inactive,16.8 µM (active),41.4%,4.32%,–,inactive,–,–,–
O=c1ncn2nc(Sc3ccc(F)cc3F)ccc2c1-c1c(Cl)cccc1Cl,inactive,inactive,inactive,65.5%,62.3%,–,inactive,–,–,–
CCN(CC)CCCC(C)Nc1nc(C)cc(Nc2ccc3nc(C)cc(N)c3c2)n1 (stereo not drawn),inactive,inactive,inactive,65.5%,67.9%,–,inactive,–,–,–
CC1(C)SCCN(S(=O)(=O)c2ccc(OCC#CCO)cc2)[C@@H]1C(=O)NO,inactive,inactive,inactive,84.4%,97.2%,inactive,inactive,–,–,–
N#Cc1ccc(C(c2ccc(C#N)cc2)n2cncn2)cc1,inactive,inactive,inactive,71.5%,110%,inactive,inactive,–,–,–
COc1ccccc1[C@H](c1cccc2ccccc12)[C@@](C)(C#N)C(=O)N1CCC(c2cccc(C(F)(F)F)c2)CC1,inactive,inactive,inactive,83.6%,95.2%,inactive,inactive,–,–,–
CCn1c(-c2nonc2N)nc2cnc(Oc3cccc(NC(=O)c4ccc(OCCN5CCOCC5)cc4)c3)cc21,inactive,inactive,4.73 µM (active),19.6%,36.3%,–,inactive,–,–,–
COc1ccc(-c2ccc3c(N4CCOCC4)nc(N4C[C@@H](C)O[C@@H](C)C4)nc3n2)cc1CO,inactive,inactive,inactive,29.5%,57.7%,–,inactive,–,–,–
N#CC[C@H](C1CCCC1)n1cc(-c2ncnc3[nH]ccc23)cn1,inactive,inactive,16.8 µM (active),33.1%,65.7%,inactive,inactive,–,–,–
CCN(c1ccccc1)c1cc(NC)[n+](C)c(C)n1,inactive,inactive,inactive,99.5%,87.8%,inactive,inactive,–,–,–
COc1ccc(-c2ccc3c(N4CCOC[C@H]4C)nc(N4CCOC[C@H]4C)nc3n2)cc1CO,inactive,inactive,inactive,25%,57.8%,–,inactive,–,–,–
